Key:
Assay in all cases: DAPPL (digital affinity profiling via proximity ligation, sequencing); 10 mM Tris-HCl pH 7.5, 50 mM NaCl, 1 mM DTT, 4% glycerol, room temperature, 30 min; GST-TFs on glutathione beads, 16-mer random dsDNA library, 0.1% formaldehyde crosslink after washing; high values mean tight binding
FEV = molecular target: T1, FEV (Homo sapiens, UniProt Q99581 1-238); conditions: protein: recombinant; tags: N-terminal GST; dsDNA, one strand shown
T1 sequence: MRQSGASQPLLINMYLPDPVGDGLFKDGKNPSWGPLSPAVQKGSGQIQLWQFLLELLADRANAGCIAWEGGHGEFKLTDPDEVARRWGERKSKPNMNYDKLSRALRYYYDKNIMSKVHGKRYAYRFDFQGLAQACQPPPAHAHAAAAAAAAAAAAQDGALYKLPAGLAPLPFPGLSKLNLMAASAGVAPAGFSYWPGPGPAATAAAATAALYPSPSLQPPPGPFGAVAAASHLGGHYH
How it was run: (§1)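 Beads coated with glutathione captured GST-fused human transcription factors that had been expressed in yeast, and the factors were then given DNA barcodes and pooled with a tag-only sample. The pools were incubated with 200 nmole of a random double-stranded 16-mer DNA library in Tris/NaCl/DTT/glycerol buffer for 30 min at room temperature, washed, crosslinked with 0.1% formaldehyde and proximity-ligated with BsaI/T4 ligase at 37 °C for 1 h. PCR amplification and Illumina NextSeq500 sequencing came last. Binding signal is each hexamer's read frequency for a factor divided by its frequency for the tag-only sample.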

ETV5 = ETV5 (Homo sapiens, UniProt P41161 1-510); conditions: protein: recombinant; tags: N-terminal GST; dsDNA, one strand shown
ETV5, sequence (P41161 whole entry): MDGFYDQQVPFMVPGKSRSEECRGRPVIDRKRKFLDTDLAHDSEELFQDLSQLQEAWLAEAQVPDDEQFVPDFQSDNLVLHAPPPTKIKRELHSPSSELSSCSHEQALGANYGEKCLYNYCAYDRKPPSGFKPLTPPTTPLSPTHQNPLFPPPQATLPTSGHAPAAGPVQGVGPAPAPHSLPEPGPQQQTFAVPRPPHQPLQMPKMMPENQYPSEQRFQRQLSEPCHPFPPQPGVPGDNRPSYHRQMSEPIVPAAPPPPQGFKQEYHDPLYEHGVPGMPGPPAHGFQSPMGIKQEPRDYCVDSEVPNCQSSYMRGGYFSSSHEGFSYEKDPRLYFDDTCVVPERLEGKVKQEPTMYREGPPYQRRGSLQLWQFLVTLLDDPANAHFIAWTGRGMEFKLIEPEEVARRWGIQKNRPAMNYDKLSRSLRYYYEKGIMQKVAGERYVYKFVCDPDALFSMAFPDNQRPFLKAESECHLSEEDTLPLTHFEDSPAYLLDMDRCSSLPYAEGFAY
How it was run: as §1

HSF1 = HSF1 (Homo sapiens, UniProt Q00613 1-529); conditions: protein: recombinant; tags: N-terminal GST; chain copies: 3; dsDNA, one strand shown
HSF1, sequence (Q00613 whole entry): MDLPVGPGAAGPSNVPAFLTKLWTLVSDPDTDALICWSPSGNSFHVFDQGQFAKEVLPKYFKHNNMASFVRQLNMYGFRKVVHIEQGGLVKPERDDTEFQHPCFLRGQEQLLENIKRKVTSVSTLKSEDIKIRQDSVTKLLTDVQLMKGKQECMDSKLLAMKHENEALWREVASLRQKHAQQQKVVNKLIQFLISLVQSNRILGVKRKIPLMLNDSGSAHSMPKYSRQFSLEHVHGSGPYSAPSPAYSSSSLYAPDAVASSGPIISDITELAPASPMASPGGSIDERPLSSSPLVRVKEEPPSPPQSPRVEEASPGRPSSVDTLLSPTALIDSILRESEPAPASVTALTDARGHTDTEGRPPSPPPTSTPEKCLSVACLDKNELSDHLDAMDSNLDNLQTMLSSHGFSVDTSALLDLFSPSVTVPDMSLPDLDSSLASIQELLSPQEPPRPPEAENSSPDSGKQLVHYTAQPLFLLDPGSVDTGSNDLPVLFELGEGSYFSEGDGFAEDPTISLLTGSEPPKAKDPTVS
How it was run: as §1

SPIC = molecular target: T2, SPIC (Homo sapiens, UniProt Q8N5J4 1-248); conditions: protein: recombinant; tags: N-terminal GST; dsDNA, one strand shown
T2 sequence: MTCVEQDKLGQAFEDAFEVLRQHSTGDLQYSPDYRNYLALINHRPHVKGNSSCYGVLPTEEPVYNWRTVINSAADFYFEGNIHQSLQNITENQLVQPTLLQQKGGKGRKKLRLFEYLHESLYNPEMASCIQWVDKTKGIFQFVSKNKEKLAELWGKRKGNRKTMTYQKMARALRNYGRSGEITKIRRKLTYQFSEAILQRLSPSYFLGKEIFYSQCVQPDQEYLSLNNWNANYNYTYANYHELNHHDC
How it was run: as §1

ELF4 = ELF4 (Homo sapiens, UniProt Q99607 1-663); conditions: protein: recombinant; tags: N-terminal GST; dsDNA, one strand shown
ELF4, sequence (Q99607 whole entry): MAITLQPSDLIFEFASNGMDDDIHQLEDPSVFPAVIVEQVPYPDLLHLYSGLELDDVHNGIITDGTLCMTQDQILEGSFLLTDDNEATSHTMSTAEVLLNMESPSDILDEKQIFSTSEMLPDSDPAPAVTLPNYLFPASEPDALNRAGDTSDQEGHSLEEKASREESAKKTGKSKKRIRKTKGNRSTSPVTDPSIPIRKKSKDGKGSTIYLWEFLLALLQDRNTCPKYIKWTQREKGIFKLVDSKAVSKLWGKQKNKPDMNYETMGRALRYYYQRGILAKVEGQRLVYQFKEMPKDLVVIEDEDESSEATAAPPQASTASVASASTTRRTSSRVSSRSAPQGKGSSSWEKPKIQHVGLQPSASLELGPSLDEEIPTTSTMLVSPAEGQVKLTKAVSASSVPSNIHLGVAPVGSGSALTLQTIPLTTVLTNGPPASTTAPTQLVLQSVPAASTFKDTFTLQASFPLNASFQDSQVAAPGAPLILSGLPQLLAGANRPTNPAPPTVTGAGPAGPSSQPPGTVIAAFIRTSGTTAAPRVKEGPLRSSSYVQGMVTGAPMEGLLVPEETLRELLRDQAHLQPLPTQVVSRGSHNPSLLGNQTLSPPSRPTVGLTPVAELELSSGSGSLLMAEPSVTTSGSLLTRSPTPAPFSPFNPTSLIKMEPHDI
How it was run: as §1

ELK4 = molecular target: T3, ELK4 (Homo sapiens, UniProt P28324-2 1-405); conditions: protein: recombinant; tags: N-terminal GST; dsDNA, one strand shown
T3 sequence: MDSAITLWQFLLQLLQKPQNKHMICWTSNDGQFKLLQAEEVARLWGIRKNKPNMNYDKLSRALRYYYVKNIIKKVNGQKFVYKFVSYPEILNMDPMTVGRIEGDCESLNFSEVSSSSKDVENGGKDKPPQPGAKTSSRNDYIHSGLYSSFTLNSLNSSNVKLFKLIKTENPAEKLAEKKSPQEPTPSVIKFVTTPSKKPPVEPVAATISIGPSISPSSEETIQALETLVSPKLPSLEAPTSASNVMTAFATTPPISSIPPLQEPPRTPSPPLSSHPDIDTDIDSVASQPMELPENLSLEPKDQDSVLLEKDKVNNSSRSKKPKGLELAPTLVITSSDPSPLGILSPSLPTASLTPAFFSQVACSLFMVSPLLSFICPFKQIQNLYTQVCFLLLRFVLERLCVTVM
How it was run: as §1

ETV2 = molecular target: T4, ETV2 (Homo sapiens, UniProt O00321 1-342); conditions: protein: recombinant; tags: N-terminal GST; dsDNA, one strand shown
T4 sequence: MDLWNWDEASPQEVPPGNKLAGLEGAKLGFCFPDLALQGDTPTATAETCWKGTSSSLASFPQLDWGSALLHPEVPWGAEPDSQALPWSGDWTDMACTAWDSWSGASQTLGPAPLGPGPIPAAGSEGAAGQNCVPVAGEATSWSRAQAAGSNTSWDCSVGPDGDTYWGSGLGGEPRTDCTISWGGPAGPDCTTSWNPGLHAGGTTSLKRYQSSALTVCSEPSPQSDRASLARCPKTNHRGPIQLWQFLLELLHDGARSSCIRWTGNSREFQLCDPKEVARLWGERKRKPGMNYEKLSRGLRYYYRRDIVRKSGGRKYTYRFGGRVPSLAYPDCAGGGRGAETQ
How it was run: as §1

ELF3 = molecular target: T5, ELF3 (Homo sapiens, UniProt P78545 1-371); conditions: protein: recombinant; tags: N-terminal GST; dsDNA, one strand shown
T5 sequence: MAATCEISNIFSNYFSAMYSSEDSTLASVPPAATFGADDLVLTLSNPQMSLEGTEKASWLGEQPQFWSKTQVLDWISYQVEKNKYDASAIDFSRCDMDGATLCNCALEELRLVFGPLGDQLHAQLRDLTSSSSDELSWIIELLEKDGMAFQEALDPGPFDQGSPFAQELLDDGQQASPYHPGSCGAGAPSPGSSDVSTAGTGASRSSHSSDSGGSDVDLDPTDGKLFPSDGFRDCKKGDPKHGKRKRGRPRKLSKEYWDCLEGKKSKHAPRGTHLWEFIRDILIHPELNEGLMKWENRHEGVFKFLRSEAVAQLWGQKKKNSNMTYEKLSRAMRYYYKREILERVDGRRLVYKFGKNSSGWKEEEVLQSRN
How it was run: as §1

CRX = CRX (Homo sapiens, UniProt O43186 1-299); conditions: protein: recombinant; tags: N-terminal GST; dsDNA, one strand shown
CRX, sequence (O43186 whole entry): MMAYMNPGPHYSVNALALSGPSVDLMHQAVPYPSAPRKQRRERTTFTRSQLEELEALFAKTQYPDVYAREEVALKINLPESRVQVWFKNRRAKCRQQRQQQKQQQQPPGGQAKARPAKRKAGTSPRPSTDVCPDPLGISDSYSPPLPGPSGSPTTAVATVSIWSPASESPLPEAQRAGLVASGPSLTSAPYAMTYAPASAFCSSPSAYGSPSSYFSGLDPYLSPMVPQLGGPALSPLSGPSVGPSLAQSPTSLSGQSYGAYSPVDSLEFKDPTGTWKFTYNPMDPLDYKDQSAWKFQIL
How it was run: as §1

ETV1 = ETV1 (Homo sapiens, UniProt P50549 1-477); conditions: protein: recombinant; tags: N-terminal GST; dsDNA, one strand shown
ETV1, sequence (P50549 whole entry): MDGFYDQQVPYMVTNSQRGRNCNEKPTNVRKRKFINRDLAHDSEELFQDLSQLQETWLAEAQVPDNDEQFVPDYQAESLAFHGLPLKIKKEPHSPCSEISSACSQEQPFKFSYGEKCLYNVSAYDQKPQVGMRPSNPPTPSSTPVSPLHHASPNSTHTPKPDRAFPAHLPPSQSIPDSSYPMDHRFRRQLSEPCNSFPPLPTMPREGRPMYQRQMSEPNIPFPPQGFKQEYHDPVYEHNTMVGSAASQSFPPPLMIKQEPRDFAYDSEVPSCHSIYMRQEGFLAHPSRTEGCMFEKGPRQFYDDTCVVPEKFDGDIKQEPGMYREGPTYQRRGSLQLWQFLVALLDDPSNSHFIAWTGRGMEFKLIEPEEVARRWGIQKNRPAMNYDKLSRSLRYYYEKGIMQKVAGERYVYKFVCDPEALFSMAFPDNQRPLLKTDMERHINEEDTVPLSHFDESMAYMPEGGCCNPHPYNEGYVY
How it was run: as §1

ERF = molecular target: T6, ERF (Homo sapiens, UniProt P50548 1-548); conditions: protein: recombinant; tags: N-terminal GST; dsDNA, one strand shown
T6 sequence: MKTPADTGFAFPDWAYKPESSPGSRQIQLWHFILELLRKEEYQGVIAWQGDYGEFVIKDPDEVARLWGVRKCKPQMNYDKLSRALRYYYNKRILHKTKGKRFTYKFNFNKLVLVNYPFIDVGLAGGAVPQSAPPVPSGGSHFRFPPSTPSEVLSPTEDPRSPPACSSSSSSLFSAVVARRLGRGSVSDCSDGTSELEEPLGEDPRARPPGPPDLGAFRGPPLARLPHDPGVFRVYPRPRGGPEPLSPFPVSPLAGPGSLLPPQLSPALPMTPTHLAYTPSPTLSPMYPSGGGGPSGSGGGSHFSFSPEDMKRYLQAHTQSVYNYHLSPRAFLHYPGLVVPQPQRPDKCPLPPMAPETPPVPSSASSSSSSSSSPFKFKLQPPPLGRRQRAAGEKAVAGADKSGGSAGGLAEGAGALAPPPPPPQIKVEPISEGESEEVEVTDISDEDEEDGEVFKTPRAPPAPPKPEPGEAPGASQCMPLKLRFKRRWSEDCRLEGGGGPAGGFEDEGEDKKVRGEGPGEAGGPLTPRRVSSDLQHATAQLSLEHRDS
How it was run: as §1

ETV3L = molecular target: T7, ETV3L (Homo sapiens, UniProt Q6ZN32 1-361); conditions: protein: recombinant; tags: N-terminal GST; dsDNA, one strand shown
T7 sequence: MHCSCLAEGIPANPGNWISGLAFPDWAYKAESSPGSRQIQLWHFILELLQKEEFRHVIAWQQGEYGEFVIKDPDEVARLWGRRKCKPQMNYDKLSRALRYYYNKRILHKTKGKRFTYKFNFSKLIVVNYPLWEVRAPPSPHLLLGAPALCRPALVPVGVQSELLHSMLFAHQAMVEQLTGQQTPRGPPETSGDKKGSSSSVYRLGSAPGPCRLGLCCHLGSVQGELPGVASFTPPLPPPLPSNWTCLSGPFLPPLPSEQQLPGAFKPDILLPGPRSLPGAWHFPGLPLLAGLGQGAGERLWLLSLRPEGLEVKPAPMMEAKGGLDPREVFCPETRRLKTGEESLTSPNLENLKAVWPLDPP
How it was run: as §1

ETS2 = molecular target: T8, ETS2 (Homo sapiens, UniProt P15036 1-469); conditions: protein: recombinant; tags: N-terminal GST; dsDNA, one strand shown
T8 sequence: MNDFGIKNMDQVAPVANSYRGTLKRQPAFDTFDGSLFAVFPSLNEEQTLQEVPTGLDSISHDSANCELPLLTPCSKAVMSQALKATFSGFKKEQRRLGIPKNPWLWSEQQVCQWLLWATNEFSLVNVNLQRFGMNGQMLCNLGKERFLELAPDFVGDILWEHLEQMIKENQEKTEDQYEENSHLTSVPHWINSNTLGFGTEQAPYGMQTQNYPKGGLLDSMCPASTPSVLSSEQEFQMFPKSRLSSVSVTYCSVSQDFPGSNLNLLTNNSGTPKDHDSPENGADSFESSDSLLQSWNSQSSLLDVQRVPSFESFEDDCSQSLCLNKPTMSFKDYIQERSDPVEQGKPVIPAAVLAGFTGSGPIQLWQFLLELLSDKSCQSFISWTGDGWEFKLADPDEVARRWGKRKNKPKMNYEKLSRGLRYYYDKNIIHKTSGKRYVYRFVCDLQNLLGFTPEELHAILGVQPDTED
How it was run: as §1

SPDEF = molecular target: T9, SPDEF (Homo sapiens, UniProt O95238 1-335); conditions: protein: recombinant; tags: N-terminal GST; dsDNA, one strand shown
T9 sequence: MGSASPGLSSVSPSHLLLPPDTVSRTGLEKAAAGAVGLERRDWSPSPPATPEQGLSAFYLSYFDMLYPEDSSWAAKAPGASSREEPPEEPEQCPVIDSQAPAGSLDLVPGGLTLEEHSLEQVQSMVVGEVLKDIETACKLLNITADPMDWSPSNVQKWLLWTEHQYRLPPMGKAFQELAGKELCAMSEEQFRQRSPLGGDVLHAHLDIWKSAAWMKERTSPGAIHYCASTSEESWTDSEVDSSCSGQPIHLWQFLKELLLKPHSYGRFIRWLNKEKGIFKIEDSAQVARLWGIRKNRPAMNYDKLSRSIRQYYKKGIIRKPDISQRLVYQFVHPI
How it was run: as §1

ETV7 = molecular target: T10, ETV7 (Homo sapiens, UniProt Q9Y603 1-341); conditions: protein: recombinant; tags: N-terminal GST; dsDNA, one strand shown
T10 sequence: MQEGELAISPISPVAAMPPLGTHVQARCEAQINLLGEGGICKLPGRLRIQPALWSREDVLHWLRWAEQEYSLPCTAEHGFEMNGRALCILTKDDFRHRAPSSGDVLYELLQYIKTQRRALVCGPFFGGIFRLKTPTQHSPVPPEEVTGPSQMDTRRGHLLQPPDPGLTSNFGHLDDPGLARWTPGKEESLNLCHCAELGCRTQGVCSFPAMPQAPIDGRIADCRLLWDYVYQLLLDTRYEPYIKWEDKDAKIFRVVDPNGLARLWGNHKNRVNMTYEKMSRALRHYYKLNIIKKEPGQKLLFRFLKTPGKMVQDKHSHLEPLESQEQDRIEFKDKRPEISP
How it was run: as §1

ELF5 = molecular target: T11, ELF5 (Homo sapiens, UniProt Q9UKW6-2 1-255); conditions: protein: recombinant; tags: N-terminal GST; dsDNA, one strand shown
T11 sequence: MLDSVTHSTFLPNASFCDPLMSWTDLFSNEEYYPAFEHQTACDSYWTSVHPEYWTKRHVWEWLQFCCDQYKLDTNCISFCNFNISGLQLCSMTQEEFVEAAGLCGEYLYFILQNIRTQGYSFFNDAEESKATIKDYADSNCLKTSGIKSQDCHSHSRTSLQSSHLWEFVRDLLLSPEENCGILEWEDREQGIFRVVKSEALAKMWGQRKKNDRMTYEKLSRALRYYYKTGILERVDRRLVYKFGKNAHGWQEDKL
How it was run: as §1

ETV3 = molecular target: T12, ETV3 (Homo sapiens, UniProt P41162-2 1-143); conditions: protein: recombinant; tags: N-terminal GST; dsDNA, one strand shown
T12 sequence: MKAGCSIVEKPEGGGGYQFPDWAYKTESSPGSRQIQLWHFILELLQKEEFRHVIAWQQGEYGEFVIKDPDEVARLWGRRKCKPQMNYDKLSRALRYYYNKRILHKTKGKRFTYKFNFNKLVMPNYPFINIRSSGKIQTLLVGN
How it was run: as §1

ETV6 = ETV6 (Homo sapiens, UniProt P41212 1-452); conditions: protein: recombinant; tags: N-terminal GST; dsDNA, one strand shown
ETV6, sequence (P41212 whole entry): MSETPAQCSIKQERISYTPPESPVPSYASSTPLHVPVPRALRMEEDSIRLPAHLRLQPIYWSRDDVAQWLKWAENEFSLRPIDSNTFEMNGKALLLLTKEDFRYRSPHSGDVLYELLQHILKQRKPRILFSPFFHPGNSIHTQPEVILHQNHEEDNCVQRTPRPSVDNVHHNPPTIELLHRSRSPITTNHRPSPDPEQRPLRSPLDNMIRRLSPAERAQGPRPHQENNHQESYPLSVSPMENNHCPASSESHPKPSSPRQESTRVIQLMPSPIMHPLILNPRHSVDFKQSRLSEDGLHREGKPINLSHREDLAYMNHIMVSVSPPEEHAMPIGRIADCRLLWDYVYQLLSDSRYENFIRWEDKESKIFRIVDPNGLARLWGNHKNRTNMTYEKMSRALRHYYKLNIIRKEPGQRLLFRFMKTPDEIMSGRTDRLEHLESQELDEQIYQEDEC
How it was run: as §1

Which binding signal (FEV) does the source give for TGTCTA here?
The binding signal was 1.14 fold enrichment (6-mer frequency, TF over GST control).

And the binding signal (ETV5)?
The binding signal was 1.24 fold enrichment (6-mer frequency, TF over GST control).

What about the binding signal (HSF1) of the same sequence?
Its binding signal is 1.15 fold enrichment (6-mer frequency, TF over GST control).

What about the binding signal (SPIC) of the same sequence?
Its binding signal is 1.35 fold enrichment (6-mer frequency, TF over GST control).

What about the binding signal (ELF4) of the same sequence?
Its binding signal is 1.2 fold enrichment (6-mer frequency, TF over GST control).

What about the binding signal (ELK4) of the same sequence?
Its binding signal is 1.06 fold enrichment (6-mer frequency, TF over GST control).

What about the binding signal (ETV2) of the same sequence?
The binding signal was 1.34 fold enrichment (6-mer frequency, TF over GST control).

What about the binding signal (ELF3) of the same sequence?
The binding signal was 1.06 fold enrichment (6-mer frequency, TF over GST control).

And the binding signal (CRX)?
The binding signal was 1.05 fold enrichment (6-mer frequency, TF over GST control).

And the binding signal (ETV1)?
Its binding signal is 1.24 fold enrichment (6-mer frequency, TF over GST control).

What about the binding signal (ERF) of the same sequence?
Its binding signal is 1.21 fold enrichment (6-mer frequency, TF over GST control).

And the binding signal (ETV3L)?
Its binding signal is 1.08 fold enrichment (6-mer frequency, TF over GST control).

And the binding signal (ETS2)?
Its binding signal is 1.18 fold enrichment (6-mer frequency, TF over GST control).

And the binding signal (SPDEF)?
The binding signal was 1.2 fold enrichment (6-mer frequency, TF over GST control).

And the binding signal (ETV7)?
Its binding signal is 1.28 fold enrichment (6-mer frequency, TF over GST control).

And the binding signal (ELF5)?
The binding signal was 1.24 fold enrichment (6-mer frequency, TF over GST control).

What about the binding signal (ETV3) of the same sequence?
The binding signal was 1.23 fold enrichment (6-mer frequency, TF over GST control).

And the binding signal (ETV6)?
Its binding signal is 1.07 fold enrichment (6-mer frequency, TF over GST control).
